Active and inactive are the calls of the source.

The target of one assay is Albumin (Bos taurus) (UniProt P02769). As to the kind of experiment: bovine serum albumin binders on microarray, profiling panel, artefact control for SMM control protein annotation, biochemical, small-molecule microarray, Alexa647 label, 635/667 nm fluorescence (AID 1118).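 Further: score merges 667 nm emission intensity and signal-to-noise per printed compound spot.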 Conditions: BSA-A647 binding, fluorescence 635 nm, higher = more signal.
A short description of assay [1]: small-molecule microarray binders of probe aXIP, primary screen, biochemical, NeuroSMM set, 635/667 nm fluorescence (AID 1119).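 Further: probe is the protein aXip251-270 applied at 1 µg/mL to compound-printed slides; binding of probe to printed compounds measured as 667 nm fluorescence plus signal to noise.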 To be noted: higher = more signal, called active from +8 up or from −8 down unless noted.
Assay [2] can be described thus: small-molecule binders of probe aNOTCH3, primary screen, biochemical, small-molecule microarray, 635/667 nm fluorescence (AID 1120).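 Further: probe is a biotin-tagged antibody raised against NOTCH3 rather than NOTCH3 protein; score merges spot fluorescence near 667 nm with spot signal to noise.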 To be noted: higher = more signal; small-molecule microarray, probe aNOTCH3, fluorescence unless noted.
Assay [3] in a line: small-molecule binders of probe aNOTCH2, primary screen, biochemical, small-molecule microarray, 635/667 nm fluorescence (AID 1121).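 Further: score merges feature fluorescence read at 667 nm with its signal to noise.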 To be noted: higher = more signal; small-molecule microarray, probe aNOTCH2, fluorescence unless noted.
Assay [4] addresses Carbonic anhydrase 2 (Homo sapiens) (UniProt P00918). As to the kind of experiment: CAII small-molecule binders, profiling panel, biochemical, small-molecule microarray, Alexa647-labelled CAII (AID 1122). Conditions: CAII-A647 binding fluorescence, higher = more signal.
A short description of assay [5]: COS7 lysate on small-molecule microarray, probe aHis, 635 nm (AID 1123).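 Further: z-score combines 667nm fluorescence intensity with signal-to-noise per printed compound spot.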 Conditions: higher = more signal; small-molecule microarray, COS7 cell lysate, probe aHis, fluorescence unless noted.
The nature of assay [6]: compound binding in COS7 lysate, probe aLAP1, primary screen, cell lysate, small-molecule microarray (AID 1124).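 Further: lysate comes from COS7 cells expressing LAP1 and is applied at 0.3 µg/mL; score merges spot fluorescence near 667 nm with signal-to-noise over triplicate slides.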 Conditions: higher = more signal; small-molecule microarray, COS7 cell lysate, probe aLAP1, fluorescence unless noted.
The next assay relates to Sam68 (KHDRBS1). As to the kind of experiment: Sam68 small-molecule binders, primary screen, biochemical, small-molecule microarray, 635 nm fluorescence (AID 1125).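 Further: score merges 667 nm channel intensity with signal to noise over triplicate slides.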 To be noted: small-molecule microarray binding, higher = more signal.
Assay [7] has as its system Chordin-like protein 2 (CHRDL2). As to the kind of experiment: CHRDL2 small-molecule binders, primary screen, biochemical, small-molecule microarray, 635 nm fluorescence (AID 1126).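 Further: printed compound slides probed with Chrdl2 protein at 4 µg/mL for 1 h at 4 C; score merges 667 nm emission intensity with signal to noise over three replicate slides.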 To be noted: small-molecule microarray binding, fluorescence 635 nm; higher = more signal.
In assay [8] the target is Concanavalin-A (Canavalia ensiformis) (UniProt P02866). As to the kind of experiment: ConA small-molecule binders, primary screen, artefact control for SMM control protein annotation, biochemical, small-molecule microarray, Alexa647 label, 635 nm (AID 1127).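 Further: z combines 667 nm emission intensity with signal-to-noise across three replicate slides.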 To be noted: ConA-A647 binding fluorescence, higher = more signal.
A short description of assay [9]: anti-His antibody binders, primary screen, artefact control for SMM control protein annotation, biochemical, small-molecule microarray, 635 nm fluorescence (AID 1128).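 Further: score merges feature fluorescence with signal-to-noise for each printed compound spot.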 Conditions: anti-His Alexa647 antibody binding, higher = more signal.
Assay [10] relates to Human papillomavirus type 1a E7 protein (residues 1-88). As to the kind of experiment: HPV1a E7 small-molecule binders, primary screen, biochemical, small-molecule microarray, residues 1-88, 635 nm (AID 1129). Conditions: small-molecule microarray binding, fluorescence 635 nm; higher = more signal.
Assay [11] has as its target Focal adhesion kinase 1 (Homo sapiens) (UniProt Q05397). As to the kind of experiment: small-molecule microarray binders of FAK, primary screen, biochemical, 635/667 nm fluorescence, BSA, DTT (AID 1130).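 Further: composite of spot emission at 667 nm and signal to noise over triplicate slides.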 Conditions: PTK2 binding, 635 nm fluorescence, higher = more signal.
For assay [12], the system named is Fibrinogen (Alexa647-labelled). As to the kind of experiment: fibrinogen binders on compound microarrays, profiling panel, artefact control for SMM control-protein annotation, biochemical, small-molecule microarray, 635/667 nm fluorescence (AID 1131).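 Further: z-score merges 667 nm fluorescence with per-spot signal-to-noise over triplicate slides.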 To be noted: fibrinogen-A647 binding fluorescence, higher = more signal.
In assay [13] the target is Follistatin (Homo sapiens) (UniProt P19883). As to the kind of experiment: follistatin binders on small-molecule microarrays, primary screen, biochemical, small-molecule microarray, 635/667 nm fluorescence (AID 1132). To be noted: FST binding, 635 nm fluorescence, higher = more signal.
Assay [14] concerns the target Fibroblast growth factor 2 (Homo sapiens) (UniProt P09038). As to the kind of experiment: FGF2 binders on small-molecule microarrays, primary screen, biochemical, small-molecule microarray, 635/667 nm fluorescence (AID 1133). To be noted: small-molecule microarray binding, FGF2, fluorescence 635/667; higher = more signal.
Assay [15] in a line: mitochondrial membrane potential change in A549 cells, profiling panel, cell-based, JC-1 fluorescence, basal, 24 h, 100 nL (AID 1138).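 Further: A549 lung adenocarcinoma cells under basal conditions with no added stimulus; test concentration not given here.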 Conditions: higher = more signal.
The next assay relates to Lefty1. As to the kind of experiment: Lefty1 binders on small-molecule microarrays, primary screen, biochemical, small-molecule microarray, 635/667 nm fluorescence (AID 1139). Conditions: small-molecule microarray binding, fluorescence 635/667; higher = more signal.
For assay [16], the system named is wheat germ agglutinin (Triticum aestivum), Alexa647-labelled. As to the kind of experiment: wheat germ agglutinin binders on compound microarrays, profiling panel, artefact control for SMM control-protein annotation, biochemical, small-molecule microarray, 635/667 nm fluorescence (AID 1140).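 Further: score merges 667 nm feature emission with signal to noise over triplicate slides.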 To be noted: WGA-A647 binding, 635 nm fluorescence, higher = more signal.

Assay [17] addresses Luciferin 4-monooxygenase (Photinus pyralis) (UniProt P08659). As to the kind of experiment: firefly luciferase enzyme inhibitors, primary screen, biochemical, luminescence, purified enzyme, 2006 set (AID 1141).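 Further: cell-free assay with purified firefly luciferase at 100 ng per well in PBS; test concentration not given here.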 To be noted: SteadyGlo luminescence, 30 min; higher = more signal, called active from +8 up or from −8 down unless noted.

Sequence of Albumin (Bos taurus) (P02769 whole entry, looked up): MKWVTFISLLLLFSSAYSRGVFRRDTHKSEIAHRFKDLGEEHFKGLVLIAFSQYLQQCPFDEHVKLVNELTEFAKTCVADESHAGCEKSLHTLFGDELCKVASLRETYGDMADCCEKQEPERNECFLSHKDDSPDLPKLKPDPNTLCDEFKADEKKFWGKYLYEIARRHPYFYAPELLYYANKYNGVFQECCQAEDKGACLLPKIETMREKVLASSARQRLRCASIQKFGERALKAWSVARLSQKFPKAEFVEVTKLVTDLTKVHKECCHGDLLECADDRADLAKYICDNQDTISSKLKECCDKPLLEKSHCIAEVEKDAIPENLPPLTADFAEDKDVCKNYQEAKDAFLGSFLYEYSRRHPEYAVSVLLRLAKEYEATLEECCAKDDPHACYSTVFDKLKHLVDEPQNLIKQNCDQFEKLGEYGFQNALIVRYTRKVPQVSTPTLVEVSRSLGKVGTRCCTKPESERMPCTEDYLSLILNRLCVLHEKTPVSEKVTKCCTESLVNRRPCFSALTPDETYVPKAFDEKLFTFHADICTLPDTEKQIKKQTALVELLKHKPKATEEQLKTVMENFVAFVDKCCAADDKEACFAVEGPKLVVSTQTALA
Sequence of Concanavalin-A (Canavalia ensiformis) (P02866 whole entry, looked up): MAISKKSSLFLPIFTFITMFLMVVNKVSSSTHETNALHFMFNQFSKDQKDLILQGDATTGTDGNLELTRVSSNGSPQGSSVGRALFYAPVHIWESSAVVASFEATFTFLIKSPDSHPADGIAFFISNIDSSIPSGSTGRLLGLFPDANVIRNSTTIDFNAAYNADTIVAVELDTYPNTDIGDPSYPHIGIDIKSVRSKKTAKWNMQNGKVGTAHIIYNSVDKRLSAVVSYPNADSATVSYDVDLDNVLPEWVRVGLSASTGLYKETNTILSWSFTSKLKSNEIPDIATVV
Sequence of Luciferin 4-monooxygenase (Photinus pyralis) (P08659 whole entry, looked up): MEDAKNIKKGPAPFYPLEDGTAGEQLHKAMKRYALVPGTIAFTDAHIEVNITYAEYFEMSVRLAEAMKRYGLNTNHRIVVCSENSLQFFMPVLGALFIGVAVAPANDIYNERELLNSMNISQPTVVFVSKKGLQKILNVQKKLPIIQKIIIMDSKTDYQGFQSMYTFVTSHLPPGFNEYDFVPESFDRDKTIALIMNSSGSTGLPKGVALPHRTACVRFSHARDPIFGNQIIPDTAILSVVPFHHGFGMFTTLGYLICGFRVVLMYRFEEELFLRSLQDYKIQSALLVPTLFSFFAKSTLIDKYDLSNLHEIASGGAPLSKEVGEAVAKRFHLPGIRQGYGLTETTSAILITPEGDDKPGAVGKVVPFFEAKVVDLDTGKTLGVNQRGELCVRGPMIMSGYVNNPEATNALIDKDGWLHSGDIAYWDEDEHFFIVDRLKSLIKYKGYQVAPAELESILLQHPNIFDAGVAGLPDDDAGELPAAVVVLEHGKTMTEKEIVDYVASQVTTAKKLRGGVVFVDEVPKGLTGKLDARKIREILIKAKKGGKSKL
Sequence of Focal adhesion kinase 1 (Homo sapiens) (Q05397 whole entry, looked up): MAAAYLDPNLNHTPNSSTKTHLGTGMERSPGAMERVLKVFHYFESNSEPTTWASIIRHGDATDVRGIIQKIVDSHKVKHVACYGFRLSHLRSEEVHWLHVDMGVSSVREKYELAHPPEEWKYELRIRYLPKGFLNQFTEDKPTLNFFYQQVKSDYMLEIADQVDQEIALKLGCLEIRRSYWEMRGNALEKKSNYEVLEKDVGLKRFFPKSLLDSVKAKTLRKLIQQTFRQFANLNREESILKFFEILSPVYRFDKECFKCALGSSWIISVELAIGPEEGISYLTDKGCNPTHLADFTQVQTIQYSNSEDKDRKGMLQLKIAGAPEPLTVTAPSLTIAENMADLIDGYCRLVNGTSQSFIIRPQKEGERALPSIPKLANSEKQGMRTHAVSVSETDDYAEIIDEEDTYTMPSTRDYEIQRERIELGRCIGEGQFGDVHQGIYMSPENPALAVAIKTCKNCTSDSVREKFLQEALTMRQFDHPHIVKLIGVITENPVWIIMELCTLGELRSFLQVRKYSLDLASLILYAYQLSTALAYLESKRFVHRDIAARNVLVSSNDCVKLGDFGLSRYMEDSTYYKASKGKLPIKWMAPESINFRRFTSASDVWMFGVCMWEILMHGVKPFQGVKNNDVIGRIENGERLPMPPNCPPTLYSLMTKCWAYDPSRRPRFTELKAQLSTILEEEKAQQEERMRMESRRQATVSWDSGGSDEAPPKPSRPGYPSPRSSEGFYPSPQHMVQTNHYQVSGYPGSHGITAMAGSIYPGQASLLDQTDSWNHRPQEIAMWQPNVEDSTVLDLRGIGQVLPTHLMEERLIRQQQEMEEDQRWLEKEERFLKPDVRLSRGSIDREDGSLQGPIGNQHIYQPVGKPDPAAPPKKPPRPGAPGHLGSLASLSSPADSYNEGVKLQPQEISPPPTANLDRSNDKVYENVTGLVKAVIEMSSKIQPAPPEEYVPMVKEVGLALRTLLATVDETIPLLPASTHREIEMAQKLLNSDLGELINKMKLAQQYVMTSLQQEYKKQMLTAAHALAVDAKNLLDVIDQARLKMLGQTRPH
Sequence of Fibroblast growth factor 2 (Homo sapiens) (P09038 whole entry, looked up): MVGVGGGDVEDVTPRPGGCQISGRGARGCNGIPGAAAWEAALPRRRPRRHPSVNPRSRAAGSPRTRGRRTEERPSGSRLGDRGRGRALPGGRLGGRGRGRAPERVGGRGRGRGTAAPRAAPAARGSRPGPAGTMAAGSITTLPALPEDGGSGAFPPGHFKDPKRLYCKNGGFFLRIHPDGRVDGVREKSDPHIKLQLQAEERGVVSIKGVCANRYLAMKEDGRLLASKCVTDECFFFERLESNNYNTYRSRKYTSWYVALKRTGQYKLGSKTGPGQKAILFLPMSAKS
Sequence of Follistatin (Homo sapiens) (P19883 whole entry, looked up): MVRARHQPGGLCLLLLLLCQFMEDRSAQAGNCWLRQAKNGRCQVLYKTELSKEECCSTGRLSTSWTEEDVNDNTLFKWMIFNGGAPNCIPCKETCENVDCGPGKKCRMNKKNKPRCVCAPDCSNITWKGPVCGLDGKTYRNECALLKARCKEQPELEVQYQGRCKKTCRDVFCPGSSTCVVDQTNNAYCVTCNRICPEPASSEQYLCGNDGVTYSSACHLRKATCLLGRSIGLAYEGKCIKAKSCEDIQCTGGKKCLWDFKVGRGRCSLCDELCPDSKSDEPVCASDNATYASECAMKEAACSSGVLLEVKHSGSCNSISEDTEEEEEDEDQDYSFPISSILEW

Take `C[C@@H]1Cc2c(cnc3c2CN(C)CC3)CO1`: the composite z-score with Albumin (Bos taurus) was -0.537; in assay [2], -0.0902; in assay [3], -0.111; in assay [4] it was -0.0903; in [5] it was 0.233; in assay [6] it was -0.268. In addition, the composite z-score with Sam68 (KHDRBS1) is -0.512; in assay [7], 0.975; in [8], -1.28; in assay [9] it was -0.528; in assay [10], -0.336; in assay [11], 0.391. In addition, the composite z-score in assay [12] was -0.383; in assay [13] it was 0.783; in assay [14] it was 0.664; in the assay on Lefty1, 1.27; in assay [16] it was -0.23. Also, the composite Z-score in [1] is 0.266 (inactive). Further, the z-score in [15] was 0.0621; in assay [17] it was -0.345 (inactive).

For `CCc1cc2c(nc1CC)CCN(CCC(C)=NOC)C2`, the composite z-score with Albumin (Bos taurus) was 0.802; in assay [2], 0.256; in assay [3], -0.0028; in assay [4], 0.639; in [5] it was 0.45; in [6], 1.21. Besides, the composite z-score was 0.92 in the assay on Sam68 (KHDRBS1); 0.639 in assay [7]; -0.426 in [8]; 3.12 in [9]; 0.422 in assay [10]; -0.128 in assay [11]. For the same molecule, the composite z-score in assay [12] was -0.15; in assay [13], 1.24; in assay [14], 0.294; in the assay on Lefty1, 0.861; in assay [16], -0.141. Moreover, the composite Z-score in [1] was 0.154 (inactive). Further, the z-score is 0.268 in assay [15] and -0.773 (inactive) in [17].

On to `COC(=O)[C@H]1[C@H](c2ccccc2)C(=O)[C@]2(O)c3ccccc3O[C@@]12c1ccccc1`, for which the composite z-score in the assay with Albumin (Bos taurus) was 0.394; in assay [2], 0.0833; in assay [3], -0.199; in assay [4] it was -0.132; in assay [5], 0.0246; in [6], -0.0474. The composite z-score was 0.198 in the assay on Sam68 (KHDRBS1); 0.263 in assay [7]; 0.711 in assay [8]; -0.179 in assay [9]; 0.382 in [10]; 0.227 in assay [11]. Further, the composite z-score in assay [12] was found to be 0.826; in assay [13], 0.402; in assay [14] it was 0.186; in the assay with Lefty1, 0.266; in [16] it was 0.167. Moreover, in assay [1], the composite Z-score was 0.311 (inactive). Also, the z-score in assay [15] is 0.866; in [17], -1.9 (inactive).

As for `COC(=O)[C@@]1(Cc2ccccc2)[C@H]2c3cc(C(=O)N(C)C)n(C)c3C[C@H]2CN1C(=O)c1ccccc1`, the composite z-score stood at 0.958 with Albumin (Bos taurus); 0.165 in assay [2]; 0.111 in [3]; 0.839 in [4]; 3.26 in assay [5]; 1.29 in assay [6]. The composite z-score is -0.299 in the assay with Sam68 (KHDRBS1); -0.652 in assay [7]; 0.396 in [8]; 1.18 in assay [9]; 0.898 in assay [10]; 0.144 in assay [11]. In addition, the composite z-score in [12] was 0.84; in assay [13], -0.21; in assay [14], 0.125; in the assay on Lefty1 it was -0.627; in assay [16], 0.668. The composite Z-score in assay [1] was -0.183 (inactive). Further, the z-score in assay [15] was -0.0935; in assay [17] it was 1.59 (inactive).

On to `C=C(CC1(C(C)NP(=O)(c2ccccc2)c2ccccc2)CC1)c1ccccc1` (stereo not given), for which the composite z-score in the assay with Albumin (Bos taurus) turned out to be 0.314; in assay [2] it was 0.143; in [3], 0.038; in [4], 0.596; in [5] it was 3.14; in [6] it was 0.425. The composite z-score in the assay on Sam68 (KHDRBS1) was 1.18; in assay [7], -0.0819; in assay [8], 0.711; in assay [9], 2.95; in [10] it was 1.25; in assay [11], 0.788. In addition, the composite z-score in [12] was 0.94; in assay [13], 0.3; in assay [14] it was -0.34; in the assay with Lefty1, 0.0368; in assay [16], 0.501. The composite Z-score in assay [1] is -0.589 (inactive). In addition, the figures for the z-score in assay [15] and in [17] were -0.147 and 2.67 (inactive), respectively.

Turning to `CCCc1cc2c(n1CCO)C(C)C1CN(C(=O)c3ccccc3)C(C)(C(=O)OC)C21` (stereo not given), the composite z-score came to 0.979 with Albumin (Bos taurus); 1.25 in assay [2]; 0.424 in assay [3]; 0.843 in assay [4]; 3.26 in assay [5]; 1.09 in assay [6]. For the same molecule, the composite z-score was 0.563 in the assay on Sam68 (KHDRBS1); -1.23 in [7]; 1.11 in assay [8]; 2.55 in assay [9]; 1.14 in [10]; 1.42 in assay [11]. Moreover, the composite z-score in assay [12] is 0.64; in [13] it was -0.315; in [14] it was -0.634; with Lefty1, -0.875; in [16], 1.25. Also, the composite Z-score in assay [1] was 0.43 (inactive). In addition, the figures for the z-score in [15] and in assay [17] were 0.9 and 1.54 (inactive), respectively.

As for `CCOC(=O)[C@H]1CC=C2C(=O)Oc3ccccc3[C@@H]21`, the composite z-score in the assay with Albumin (Bos taurus) is 0.445; in assay [2], -0.126; in assay [3], -0.162; in assay [4], 0.568; in assay [5], 0.468; in assay [6], 1.3. The composite z-score in the assay on Sam68 (KHDRBS1) was -0.491; in assay [7], -0.94; in assay [8] it was 0.122; in [9], 2.35; in assay [10] it was -0.268; in [11] it was 0.374. For the same molecule, the composite z-score in [12] is -0.192; in assay [13] it was -0.628; in assay [14], -0.903; in the assay with Lefty1, -0.54; in assay [16], -0.351. In addition, the composite Z-score in assay [1] is -0.123 (inactive). The values for the z-score in assay [15] and in assay [17] were -0.955 and 1.32 (inactive), respectively.

Consider `OCc1ccc(C2=CC(C3CC3)N(Cc3sc4ccccc4c3Cl)CC2)cc1` (stereo not given), for which the composite z-score in the assay with Albumin (Bos taurus) is -0.0477; in assay [2] it was -0.0932; in assay [3] it was -0.133; in assay [4], 0.306; in assay [5], 0.88; in assay [6], 0.434. In addition, the composite z-score with Sam68 (KHDRBS1) worked out at 1.07; in [7] it was 0.529; in [8] it was 0.948; in assay [9] it was 2.28; in assay [10], 1.17; in assay [11], 0.257. For the same molecule, the composite z-score in [12] was 0.483; in [13], 1.06; in [14], 0.867; with Lefty1, 0.853; in [16], 0.42. For the same molecule, the composite Z-score in assay [1] is 0.565 (inactive). Also, the z-score in assay [15] was 0.941; in [17] it was -1.57 (inactive).
